High-throughput results: PubChem BioAssay, National Center for Advancing Translational Sciences (NCATS)
D1 potentiator = enhances dopamine response at the human D1 receptor; AID 504651; actives 0.036% (n = 360,000); potentiation, % at 10 µM; P21728; HEK293 TREx D1 cells, calcium flux, dopamine EC20 potentiation; in the data active = potentiation above about 30%
D1 agonist = human D1 receptor agonism | actives 1% (n = 360,000) | HEK293 T-REx D1 cells, calcium flux, agonist mode | activation, % at 2 µM | P21728; in the data active = activation above about 30%
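Inducible HEK293 T-REx D1 cells, force-coupled to calcium signalling, were plated at 4000 cells/well with tetracycline and held overnight at 30 C. After no-wash calcium dye loading, compound-evoked calcium rise over 180 s flagged agonists.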
D3 antag = blocks the human D3 dopamine receptor. P35462. D3R cells, DiscoveRx beta-arrestin luminescence, antagonist mode; active compounds read low. max response, negative = inhibition, %. actives 2.5% (n = 360,000); in the data active = max response below about -50%; inconclusive = no clear call, values can overlap the other calls
Target sequence (P35462 whole entry, looked up): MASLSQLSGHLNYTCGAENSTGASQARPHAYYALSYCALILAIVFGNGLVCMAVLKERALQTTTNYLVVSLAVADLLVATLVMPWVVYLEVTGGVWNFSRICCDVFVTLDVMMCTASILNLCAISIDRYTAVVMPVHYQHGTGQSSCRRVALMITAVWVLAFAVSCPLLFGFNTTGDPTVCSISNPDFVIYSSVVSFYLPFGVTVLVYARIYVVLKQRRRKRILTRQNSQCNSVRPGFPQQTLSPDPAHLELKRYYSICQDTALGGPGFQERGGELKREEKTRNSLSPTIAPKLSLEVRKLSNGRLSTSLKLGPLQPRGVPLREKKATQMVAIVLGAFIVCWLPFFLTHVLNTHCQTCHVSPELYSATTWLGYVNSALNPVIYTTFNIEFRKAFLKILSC
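Cells plated overnight at 1500 cells/well, then exposed to library compounds with dopamine controls for 90 minutes at 37 degrees C. DiscoveRx reagent added for 30–60 minutes at room temperature; luminescence read, quantitative HTS format.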
D3 ag = D3 dopamine receptor (human) agonism | P35462 | D3R DiscoveRx beta-arrestin cells, luminescence, 90 min | max activation, % | actives 0.58% (n = 410,000) | AID 652048; in the data active = max activation above about 30%
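Agonist mode: compounds and dopamine controls were applied to plated cells for 90 min at 37 degrees C after an overnight attachment at 1500 cells/well. Luminescent read-out followed 30 - 60 minutes at room temperature with DiscoveRx detection reagent.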
D1 antagonist = blocks dopamine activation of the human D1 receptor; P21728; HEK293 TREx D1 cells, calcium flux, dopamine EC80; active compounds read low; activity change, negative = inhibition, % at 10 µM; actives 3.2% (n = 360,000); in the data active = activity change below about -30%
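After overnight tetracycline induction at 30 C, force-coupled D1 HEK293 cells took up a no-wash calcium dye at room temperature. Compounds were added and monitored 180 s, and the response to EC80 dopamine was then recorded.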
Of the large screens only hits and unclear results are named; the others gave an inactive call; ! = not confirmed by another sample. Hits are enriched below; roughly 6% of the tested compounds scored in any of these assays.

CC1CN(C(=O)Nc2ccc3snnc3c2)c2ccccc21 (configuration not stated)	D1 antagonist -63
CCCN(CC)C(CC)C(=O)Nc1c(C)cccc1C (configuration not stated)	none (no result: D1 potentiator, D1 agonist, D3 antag, D1 antagonist)
N#C/C(=C\c1ccc(O)cc1)C(=O)NCc1ccccc1	none
Cc1ccc2c(c1)C(C)CC(C)(C)N2C(=O)CN1CCN(C)CC1 (configuration not stated)	D3 antag -93.1
CC1=C(C(=O)Nc2cccc(C(F)(F)F)c2)C(c2ccccc2)n2ncnc2N1 (configuration not stated)	none (no result: D3 antag)
Cc1ccc(C(=O)c2sc(Nc3ccccc3)c(S(=O)(=O)c3ccccc3)c2N)c(C)c1	none (no result: D3 antag)
CCOC(=O)COc1ccc(C)cc1C(=O)c1ccn2nc(-c3ccc(C)cc3)cc2n1	none (no result: D3 antag)
COc1cccc(CNC(=O)C2CCCCN2S(=O)(=O)c2ccc(F)cc2)c1 (configuration not stated)	none (no result: D3 antag)
O=C(CN1C(=O)COc2ccccc21)NCCc1ccc(Cl)cc1	none (no result: D3 antag)
Cc1ccc(Nc2nnc(-c3ccc(C)c(S(=O)(=O)N4CCN(C)CC4)c3)c3ccccc23)cc1	none (no result: D3 antag)
O=C(Nc1nonc1-c1ccc(Cl)cc1)c1ccccc1	none
Cc1cc(C(=O)NCCCn2ccnc2)sc1-c1ccccc1	D3 antag -70
CCOc1ccc(C(=O)NCc2nc3cccnc3n2Cc2cccc(OC)c2)cc1	none (no result: D3 antag)
COc1cccc(CNC(=O)c2cnc(N3CCCC3)nc2C)c1	none (no result: D3 antag)
Cc1ccc(CNc2nc3ccccc3n3c(C)nnc23)cc1	none (no result: D3 antag)
Cc1ccc(NC(=O)c2nc(S(=O)(=O)Cc3ccccc3C)ncc2Cl)cc1C	D3 antag -74, D1 antagonist -40
CCCn1c(SCC(N)=O)nnc1-c1ccco1	D1 antagonist -55
COc1ccc(C(=O)NNC(=S)NC(=O)c2ccc(Cl)cc2)cc1	none (no result: D1 potentiator, D1 agonist, D1 antagonist)
Cc1cc(Nc2cccc(F)c2)nc(-c2ccccc2O)n1	none
FC(F)(F)c1ccccc1/C=N/n1c(COc2ccccc2)n[nH]c1=S	D1 agonist 38.3, D1 antagonist -35.6
CCN(CC)c1ccc2cc(NC(=O)CCC(=O)O)c(=O)oc2c1	D1 agonist 56.2
CCCCOc1ccc(/C(O)=C2/C(=O)C(=O)N(CCCOC)C2c2ccncc2)cc1C (configuration not stated)	D1 antagonist -38
Cc1ccc(CNS(=O)(=O)c2cc(Br)cc3c2N(C(=O)C2CC2)CC3)cc1	none (no result: D3 antag)
Fc1ccc(Nc2ncnc3onc(-c4ccc(Cl)cc4)c23)cc1Cl	none (no result: D3 antag)
O=C(CCCC(=O)N1CCN(c2ccccc2F)CC1)N1CCN(c2ccccc2F)CC1	none
COc1cccc(NC(=O)Nc2cccs2)c1	none
CCCOc1ccccc1OCC(=O)Nc1cc(Cl)ccc1-n1cncn1	D1 antagonist -70.9
CCCCn1nnnc1SCC(=O)NCc1ccccc1	D3 antag -54.8
N#Cc1c2ccc(OCC(=O)NCc3ccco3)cc2n2ccccc12	none
Cc1ccc(-c2noc(CCC(=O)NCC3CCN(Cc4cccc(C)c4)CC3)n2)cc1	D1 agonist 51
CCOC(=O)N1CCC(NC(=O)c2ccc3c(c2)N(Cc2ccc(F)cc2)C(=O)c2ccccc2S3(=O)=O)CC1	none (no result: D3 antag)
Oc1ccc(COc2cccc3ccccc23)c2cccnc12	none (no result: D3 antag, D3 ag)
CCOc1cnn(-c2cc(Oc3ccc(C)cc3)ncn2)c(=O)c1Cl	none
Cc1ccc(N(C)S(=O)(=O)c2cccc(C(=O)Nc3ccc(C)cn3)c2)cc1	D1 antagonist -88
CC1(C)CC(=O)c2cc(C(=O)Nc3ccc(Br)cc3)c(=O)n(-c3ccc(Cl)cc3)c2C1	D3 ag 52.5 (no result: D3 antag)
C=CCN1C(=O)/C(=C\C=C2\N(C)c3ccccc3C2(C)C)SC1=S	D1 agonist 85.2
COC(=O)C1=CN(c2ccc(OC)cc2)C=C(C(=O)OC)C1c1ccc(C)c([N+](=O)[O-])c1	none
CCn1ncc(C2=NOC(C(=O)Nc3cnn(C45CC6CC(CC(C6)C4)C5)c3)C2)c1C (configuration not stated)	D1 agonist 34
Cc1cc(C)c(NC(=O)c2c(C)oc3c2C2=NCCN2C=N3)c(C)c1	none (no result: D3 antag)
COc1ccc(NC(=O)CN2C(=O)C(C)(C)c3ccccc32)cc1Cl	D1 antagonist -50 (no result: D3 antag)
Cc1ccccc1C(=O)Nc1ccc2c(c1)CCCN2C(=O)c1cccs1	D1 antagonist -37.4!
Cc1ccc(C(NC(=O)NCCCN2CCOCC2)=C(Cl)Cl)cc1F	D3 antag -75.3
CCC(C(=O)NCCc1ccc(C)cc1)n1nc(C)c2c(C)n(-c3ccccc3)nc2c1=O (configuration not stated)	D3 antag -78.8
Cc1ccc(-c2nn(CC(=O)NC3CCCC3)c3c2cnc2ccc(F)cc23)cc1C	none (no result: D3 antag)
O=C(CCc1ccccc1)NC(NC(=S)Nc1ccc(Br)cc1)C(Cl)(Cl)Cl (configuration not stated)	D3 antag -90.8
CCOc1ccccc1CNS(=O)(=O)c1ccc2c(c1)C(C)(C)C(=O)N2C	D1 antagonist -34.6!
CC(=O)n1c(C=Nc2ccc(Cl)cc2)c(O)c2ccccc21	D1 agonist 39
Cc1[nH]nc(C(=O)NN=Cc2ccccc2Cl)c1N=NN(C)C	D3 antag -80.7 (no result: D1 potentiator, D1 agonist, D1 antagonist)
Cc1ccc(NC(=O)COC(=O)c2ccc(NC(=O)CC#N)cc2)cc1S(=O)(=O)N1CCOCC1	D3 antag -53 (no result: D1 potentiator, D1 agonist, D1 antagonist)
COc1ccc(Cn2c(O)c(C=Nc3ccccc3)c3ccccc3c2=O)cc1	none
CC(=O)c1ccc(NC(=O)COC(=O)c2ccccc2Nc2ccccc2)cc1	D3 antag -51
O=C(CCSCc1cccc(Cl)c1)N1CCN(c2ccc(Cl)cc2)CC1	none (no result: D3 antag)
Cc1ccc(Sc2c(C)nn(C(C)(C)C)c2OC(=O)CC(C)C)cc1	none (no result: D3 antag)
